Source: ChEMBL document CHEMBL1961873, “Compounds: GSK PKIS; Assays: Nanosyn kinase panel” (2012)

How the values were obtained:
[1] = target: Tyrosine-protein kinase Fer (Homo sapiens) (UniProt P16591); conditions: at 1 µM
[2] = target: Tyrosine-protein kinase Fes/Fps (Homo sapiens) (UniProt P07332); conditions: at 0.1 µM
[3] = target: Tyrosine-protein kinase Fes/Fps (Homo sapiens) (UniProt P07332); conditions: at 1 µM
[4] = target: Fibroblast growth factor receptor 1 (Homo sapiens) (UniProt P11362); conditions: at 0.1 µM
Sequence of Fibroblast growth factor receptor 1 (Homo sapiens) (P11362 22-822 limits assumed): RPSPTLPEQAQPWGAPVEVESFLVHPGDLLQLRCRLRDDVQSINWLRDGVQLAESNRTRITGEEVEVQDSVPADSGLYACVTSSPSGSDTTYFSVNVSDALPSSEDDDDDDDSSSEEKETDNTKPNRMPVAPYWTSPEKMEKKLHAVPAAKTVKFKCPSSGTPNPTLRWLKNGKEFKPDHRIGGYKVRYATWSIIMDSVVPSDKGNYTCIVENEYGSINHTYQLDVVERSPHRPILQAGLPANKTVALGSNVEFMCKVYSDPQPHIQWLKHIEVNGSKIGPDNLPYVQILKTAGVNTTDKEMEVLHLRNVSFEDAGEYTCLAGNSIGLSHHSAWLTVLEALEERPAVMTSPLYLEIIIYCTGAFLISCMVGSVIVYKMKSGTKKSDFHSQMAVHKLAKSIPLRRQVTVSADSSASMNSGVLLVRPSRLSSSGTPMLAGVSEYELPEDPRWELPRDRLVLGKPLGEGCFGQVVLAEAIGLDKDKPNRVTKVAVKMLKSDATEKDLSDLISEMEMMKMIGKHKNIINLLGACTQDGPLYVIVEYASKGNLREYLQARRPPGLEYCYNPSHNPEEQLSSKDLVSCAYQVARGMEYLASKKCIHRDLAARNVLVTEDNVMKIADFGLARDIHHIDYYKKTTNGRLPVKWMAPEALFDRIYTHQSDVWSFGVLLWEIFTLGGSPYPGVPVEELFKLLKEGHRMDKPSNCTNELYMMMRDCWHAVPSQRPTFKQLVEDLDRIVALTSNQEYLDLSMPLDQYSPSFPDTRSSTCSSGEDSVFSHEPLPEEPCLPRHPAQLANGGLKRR

[5] = target: Fibroblast growth factor receptor 1 (Homo sapiens) (UniProt P11362); conditions: at 1 µM
[6] = target: Fibroblast growth factor receptor 2 (Homo sapiens) (UniProt P21802); conditions: at 0.1 µM
Sequence of Fibroblast growth factor receptor 2 (Homo sapiens) (P21802 22-821 limits assumed): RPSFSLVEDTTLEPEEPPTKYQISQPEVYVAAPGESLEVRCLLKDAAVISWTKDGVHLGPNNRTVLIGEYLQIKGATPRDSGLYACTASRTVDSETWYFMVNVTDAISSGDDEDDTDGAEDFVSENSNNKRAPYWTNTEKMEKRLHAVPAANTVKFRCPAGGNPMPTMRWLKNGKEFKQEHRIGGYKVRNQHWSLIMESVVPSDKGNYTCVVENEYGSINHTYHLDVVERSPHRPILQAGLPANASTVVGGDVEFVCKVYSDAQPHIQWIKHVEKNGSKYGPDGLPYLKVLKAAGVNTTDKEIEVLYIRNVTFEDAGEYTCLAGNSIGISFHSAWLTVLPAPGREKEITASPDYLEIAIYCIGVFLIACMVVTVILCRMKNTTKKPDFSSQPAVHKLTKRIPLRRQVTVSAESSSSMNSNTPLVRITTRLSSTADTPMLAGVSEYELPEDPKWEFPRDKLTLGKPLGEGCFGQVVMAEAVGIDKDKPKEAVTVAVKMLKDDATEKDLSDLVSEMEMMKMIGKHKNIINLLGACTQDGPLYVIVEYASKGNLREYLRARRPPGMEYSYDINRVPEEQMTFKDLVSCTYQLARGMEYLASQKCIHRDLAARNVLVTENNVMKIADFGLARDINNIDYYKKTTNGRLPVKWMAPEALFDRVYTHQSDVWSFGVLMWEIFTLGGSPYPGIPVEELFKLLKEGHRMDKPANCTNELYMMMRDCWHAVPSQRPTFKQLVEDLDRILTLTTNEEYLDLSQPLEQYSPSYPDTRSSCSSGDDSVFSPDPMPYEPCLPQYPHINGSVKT

[7] = target: Fibroblast growth factor receptor 2 (Homo sapiens) (UniProt P21802); conditions: at 1 µM
[8] = target: Fibroblast growth factor receptor 3 (Homo sapiens) (UniProt P22607); conditions: at 0.1 µM
Sequence of Fibroblast growth factor receptor 3 (Homo sapiens) (P22607 23-806 limits assumed): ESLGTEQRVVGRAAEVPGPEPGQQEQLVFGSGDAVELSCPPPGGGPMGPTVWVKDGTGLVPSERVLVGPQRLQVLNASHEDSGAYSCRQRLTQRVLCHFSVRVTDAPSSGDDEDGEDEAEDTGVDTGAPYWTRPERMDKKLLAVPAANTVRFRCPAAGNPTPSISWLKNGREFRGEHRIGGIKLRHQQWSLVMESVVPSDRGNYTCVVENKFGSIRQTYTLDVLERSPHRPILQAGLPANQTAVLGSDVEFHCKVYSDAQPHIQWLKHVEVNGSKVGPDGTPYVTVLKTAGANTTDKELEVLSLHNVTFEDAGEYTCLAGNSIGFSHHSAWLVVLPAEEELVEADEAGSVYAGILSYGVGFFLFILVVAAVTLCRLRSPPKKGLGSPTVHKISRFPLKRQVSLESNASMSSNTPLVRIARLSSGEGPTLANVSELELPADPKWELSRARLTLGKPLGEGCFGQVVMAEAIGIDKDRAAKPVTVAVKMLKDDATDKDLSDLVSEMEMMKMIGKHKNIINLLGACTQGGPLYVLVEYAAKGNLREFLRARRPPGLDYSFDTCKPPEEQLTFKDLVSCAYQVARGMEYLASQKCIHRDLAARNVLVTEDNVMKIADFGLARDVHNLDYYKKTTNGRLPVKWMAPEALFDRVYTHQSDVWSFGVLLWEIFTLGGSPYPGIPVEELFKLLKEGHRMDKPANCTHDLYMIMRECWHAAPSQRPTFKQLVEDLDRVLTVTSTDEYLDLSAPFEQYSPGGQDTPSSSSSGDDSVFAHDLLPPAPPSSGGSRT

[9] = target: Fibroblast growth factor receptor 3 (Homo sapiens) (UniProt P22607); conditions: at 1 µM
[10] = target: Fibroblast growth factor receptor 4 (Homo sapiens) (UniProt P22455); conditions: at 0.1 µM
Sequence of Fibroblast growth factor receptor 4 (Homo sapiens) (P22455 22-802 limits assumed): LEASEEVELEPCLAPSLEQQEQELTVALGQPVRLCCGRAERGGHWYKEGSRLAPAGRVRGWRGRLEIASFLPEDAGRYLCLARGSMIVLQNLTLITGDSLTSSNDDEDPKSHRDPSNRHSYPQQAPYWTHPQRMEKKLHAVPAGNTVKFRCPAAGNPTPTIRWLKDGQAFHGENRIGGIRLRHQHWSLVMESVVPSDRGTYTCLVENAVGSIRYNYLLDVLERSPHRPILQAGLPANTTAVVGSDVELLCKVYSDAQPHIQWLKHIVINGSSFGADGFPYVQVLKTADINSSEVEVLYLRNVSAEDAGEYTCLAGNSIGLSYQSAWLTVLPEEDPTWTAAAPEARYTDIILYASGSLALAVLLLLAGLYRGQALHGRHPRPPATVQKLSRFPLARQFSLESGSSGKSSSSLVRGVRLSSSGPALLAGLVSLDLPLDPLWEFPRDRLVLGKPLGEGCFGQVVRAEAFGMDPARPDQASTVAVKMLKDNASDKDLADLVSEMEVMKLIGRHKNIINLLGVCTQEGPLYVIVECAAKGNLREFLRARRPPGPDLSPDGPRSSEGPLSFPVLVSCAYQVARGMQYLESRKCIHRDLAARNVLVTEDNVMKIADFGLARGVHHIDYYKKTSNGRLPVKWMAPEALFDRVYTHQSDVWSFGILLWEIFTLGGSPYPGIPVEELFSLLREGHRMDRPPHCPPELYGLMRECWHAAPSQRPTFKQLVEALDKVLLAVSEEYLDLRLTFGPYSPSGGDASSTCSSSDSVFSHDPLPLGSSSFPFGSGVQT

[11] = target: Fibroblast growth factor receptor 4 (Homo sapiens) (UniProt P22455); conditions: at 1 µM
[12] = target: Tyrosine-protein kinase Fgr (Homo sapiens) (UniProt P09769); conditions: at 0.1 µM
Sequence of Tyrosine-protein kinase Fgr (Homo sapiens) (P09769 2-529 limits assumed): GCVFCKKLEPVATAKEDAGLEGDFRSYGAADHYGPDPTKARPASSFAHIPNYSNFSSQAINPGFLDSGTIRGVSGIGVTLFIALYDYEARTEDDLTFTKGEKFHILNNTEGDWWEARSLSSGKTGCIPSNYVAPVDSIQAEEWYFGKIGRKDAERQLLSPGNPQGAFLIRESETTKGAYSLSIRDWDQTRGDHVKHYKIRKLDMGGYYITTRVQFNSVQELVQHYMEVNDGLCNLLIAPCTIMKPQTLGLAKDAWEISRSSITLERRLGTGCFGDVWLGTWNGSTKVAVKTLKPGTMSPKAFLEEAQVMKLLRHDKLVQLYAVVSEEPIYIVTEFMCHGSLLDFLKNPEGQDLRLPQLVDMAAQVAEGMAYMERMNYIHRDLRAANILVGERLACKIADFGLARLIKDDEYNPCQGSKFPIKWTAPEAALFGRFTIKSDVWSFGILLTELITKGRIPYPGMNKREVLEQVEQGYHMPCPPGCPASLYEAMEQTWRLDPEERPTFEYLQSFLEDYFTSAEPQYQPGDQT

[13] = target: Tyrosine-protein kinase Fgr (Homo sapiens) (UniProt P09769); conditions: at 1 µM
[14] = target: Vascular endothelial growth factor receptor 1 (Homo sapiens) (UniProt P17948); conditions: at 0.1 µM
[15] = target: Vascular endothelial growth factor receptor 1 (Homo sapiens) (UniProt P17948); conditions: at 1 µM
[16] = target: Receptor-type tyrosine-protein kinase FLT3 (Homo sapiens) (UniProt P36888); conditions: at 0.1 µM
[17] = target: Receptor-type tyrosine-protein kinase FLT3 (Homo sapiens) (UniProt P36888); conditions: at 1 µM
[18] = system: T1, Receptor-type tyrosine-protein kinase FLT3 (Homo sapiens), P36888 [D835Y]; conditions: at 0.1 µM
T1 sequence (whole entry): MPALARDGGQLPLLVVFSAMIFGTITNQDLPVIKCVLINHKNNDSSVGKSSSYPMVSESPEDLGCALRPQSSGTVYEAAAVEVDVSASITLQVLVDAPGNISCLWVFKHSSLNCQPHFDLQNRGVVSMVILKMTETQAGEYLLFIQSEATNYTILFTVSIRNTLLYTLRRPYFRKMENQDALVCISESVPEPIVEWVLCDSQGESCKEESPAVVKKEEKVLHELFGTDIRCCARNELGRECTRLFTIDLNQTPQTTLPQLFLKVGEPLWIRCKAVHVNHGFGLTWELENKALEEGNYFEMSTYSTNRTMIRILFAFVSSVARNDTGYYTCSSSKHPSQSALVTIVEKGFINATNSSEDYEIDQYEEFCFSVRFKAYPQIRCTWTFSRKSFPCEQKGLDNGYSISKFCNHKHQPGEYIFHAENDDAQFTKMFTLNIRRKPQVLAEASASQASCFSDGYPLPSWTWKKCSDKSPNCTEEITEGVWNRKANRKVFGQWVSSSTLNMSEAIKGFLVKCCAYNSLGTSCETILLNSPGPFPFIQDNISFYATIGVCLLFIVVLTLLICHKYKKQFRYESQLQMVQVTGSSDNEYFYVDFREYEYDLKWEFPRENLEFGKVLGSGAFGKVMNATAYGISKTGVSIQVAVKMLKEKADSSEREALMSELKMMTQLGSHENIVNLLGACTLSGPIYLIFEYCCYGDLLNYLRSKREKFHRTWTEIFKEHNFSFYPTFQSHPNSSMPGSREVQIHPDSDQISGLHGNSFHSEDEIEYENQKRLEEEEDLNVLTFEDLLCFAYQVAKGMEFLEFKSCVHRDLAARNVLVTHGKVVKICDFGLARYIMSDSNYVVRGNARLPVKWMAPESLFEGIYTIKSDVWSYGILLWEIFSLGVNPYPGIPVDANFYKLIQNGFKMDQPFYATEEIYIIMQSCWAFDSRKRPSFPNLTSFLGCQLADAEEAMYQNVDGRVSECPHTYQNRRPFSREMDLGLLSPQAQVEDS

[19] = target: Non-receptor tyrosine-protein kinase TYK2 (Homo sapiens) (UniProt P29597); conditions: at 1 µM;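 further: values are mean percent inhibition of TYK2 kinase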
Sequence of Non-receptor tyrosine-protein kinase TYK2 (Homo sapiens) (P29597 whole entry): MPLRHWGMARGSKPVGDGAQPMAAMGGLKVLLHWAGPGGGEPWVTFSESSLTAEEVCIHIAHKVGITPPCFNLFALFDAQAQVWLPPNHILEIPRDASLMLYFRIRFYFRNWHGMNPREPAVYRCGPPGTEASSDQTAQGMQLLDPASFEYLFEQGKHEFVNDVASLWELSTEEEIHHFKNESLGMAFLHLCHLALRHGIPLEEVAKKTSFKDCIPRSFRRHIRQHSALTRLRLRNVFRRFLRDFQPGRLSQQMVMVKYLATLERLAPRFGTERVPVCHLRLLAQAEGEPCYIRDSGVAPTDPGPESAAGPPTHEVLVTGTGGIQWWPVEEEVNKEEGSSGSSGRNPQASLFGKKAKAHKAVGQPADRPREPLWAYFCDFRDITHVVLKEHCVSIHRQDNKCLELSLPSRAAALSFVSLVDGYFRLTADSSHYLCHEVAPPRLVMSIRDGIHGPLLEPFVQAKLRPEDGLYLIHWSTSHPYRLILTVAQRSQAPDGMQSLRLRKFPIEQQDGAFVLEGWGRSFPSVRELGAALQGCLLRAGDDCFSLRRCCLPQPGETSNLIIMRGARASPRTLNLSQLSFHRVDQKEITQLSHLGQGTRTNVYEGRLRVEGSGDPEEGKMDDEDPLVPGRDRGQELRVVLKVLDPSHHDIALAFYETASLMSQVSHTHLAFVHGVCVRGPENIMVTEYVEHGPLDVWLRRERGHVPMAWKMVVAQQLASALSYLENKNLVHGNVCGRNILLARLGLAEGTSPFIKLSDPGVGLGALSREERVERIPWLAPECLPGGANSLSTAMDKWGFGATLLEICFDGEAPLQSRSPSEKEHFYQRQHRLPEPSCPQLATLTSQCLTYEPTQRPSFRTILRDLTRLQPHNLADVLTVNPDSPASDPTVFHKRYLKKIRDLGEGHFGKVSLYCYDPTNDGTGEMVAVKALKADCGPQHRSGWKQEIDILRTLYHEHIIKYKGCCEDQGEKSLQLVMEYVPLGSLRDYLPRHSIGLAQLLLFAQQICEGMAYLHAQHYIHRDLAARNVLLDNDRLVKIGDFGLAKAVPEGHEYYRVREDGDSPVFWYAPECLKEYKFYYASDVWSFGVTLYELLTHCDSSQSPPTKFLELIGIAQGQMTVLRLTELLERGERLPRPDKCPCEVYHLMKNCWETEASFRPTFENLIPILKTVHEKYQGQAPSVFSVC

[20] = target: T2, Tyrosine-protein kinase receptor TYRO3 (Homo sapiens) (UniProt Q06418); conditions: at 0.1 µM;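 further: reported percentages are averaged inhibition values of TYRO3 kinase activity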
T2 sequence (whole entry): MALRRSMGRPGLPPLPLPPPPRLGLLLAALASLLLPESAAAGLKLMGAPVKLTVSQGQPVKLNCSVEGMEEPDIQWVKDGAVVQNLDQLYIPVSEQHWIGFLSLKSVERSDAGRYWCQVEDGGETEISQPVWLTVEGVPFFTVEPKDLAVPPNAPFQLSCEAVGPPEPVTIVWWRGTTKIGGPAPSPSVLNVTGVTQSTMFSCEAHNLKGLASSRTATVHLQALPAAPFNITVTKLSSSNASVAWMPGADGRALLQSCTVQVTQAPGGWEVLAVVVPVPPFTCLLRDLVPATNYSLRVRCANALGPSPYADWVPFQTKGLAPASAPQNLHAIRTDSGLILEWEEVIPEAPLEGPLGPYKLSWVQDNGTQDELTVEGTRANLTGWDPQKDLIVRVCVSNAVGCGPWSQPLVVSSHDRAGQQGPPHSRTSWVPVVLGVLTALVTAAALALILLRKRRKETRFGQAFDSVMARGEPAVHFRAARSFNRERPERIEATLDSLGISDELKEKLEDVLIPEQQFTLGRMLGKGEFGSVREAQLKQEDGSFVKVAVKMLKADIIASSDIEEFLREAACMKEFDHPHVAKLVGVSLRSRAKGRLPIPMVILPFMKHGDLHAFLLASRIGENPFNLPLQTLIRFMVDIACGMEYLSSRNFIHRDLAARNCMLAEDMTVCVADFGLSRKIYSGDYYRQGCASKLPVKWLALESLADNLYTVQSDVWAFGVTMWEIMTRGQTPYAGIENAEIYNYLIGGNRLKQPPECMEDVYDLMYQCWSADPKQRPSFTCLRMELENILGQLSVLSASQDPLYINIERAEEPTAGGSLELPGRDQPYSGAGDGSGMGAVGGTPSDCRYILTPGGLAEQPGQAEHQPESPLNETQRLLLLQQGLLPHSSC

Row | Structure (SMILES) | inhibition [1] [%] | inhibition [2] [%] | inhibition [3] [%] | inhibition [4] [%] | inhibition [5] [%] | inhibition [6] [%] | inhibition [7] [%] | inhibition [8] [%] | inhibition [9] [%] | inhibition [10] [%] | inhibition [11] [%] | inhibition [12] [%] | inhibition [13] [%] | inhibition [14] [%] | inhibition [15] [%] | inhibition [16] [%] | inhibition [17] [%] | inhibition [18] [%] | inhibition [19] [%] | inhibition [20] [%]
1 | C#Cc1cccc(Nc2ncnc3ccc(OCCCCNCCS(C)(=O)=O)cc23)c1 | 3.37 | 2.69 | 6.01 | 0.37 | 0.98 | 1.4 | 2.36 | 5.79 | 3.33 | -4.44 | -1.61 | 10.5 | 15.5 | 2.51 | 4.95 | 1.29 | 2.94 | 3.91 | -1.47 | 2.65
2 | NCc1ccc(-n2c(-c3nonc3N)nc3cnccc32)cc1 | 5.77 | 12.8 | 13 | 4.07 | 6.76 | 6.5 | 9.9 | 9.59 | 6.14 | -4.29 | 0.49 | 1.73 | 3.12 | 1.08 | 1.4 | 1.23 | 3.45 | -4.05 | -2.73 | 1.87
3 | O=C(NCC1CC1)c1ccc(-c2cccc(C(=O)NC3CC3)c2)cc1 | -1.83 | 1.39 | 1.59 | 2.86 | 8.03 | 3.33 | 10.1 | 4.92 | 9.43 | -0.02 | 0.84 | -0.78 | 4.28 | 2.16 | 3.45 | 1.49 | 3.46 | 0.3 | -5.6 | 3.93
4 | C[C@@H](Oc1cc(-n2cnc3ccc(OC4CCN(C)CC4)cc32)sc1C(N)=O)c1ccccc1Cl | 3.96 | 2.48 | 3.52 | 2.78 | 9.26 | 4.51 | 8.58 | 4.86 | 9.86 | -0.28 | -1.19 | 3.65 | 4.89 | 1.54 | 3.12 | 3.07 | 14.4 | 1.72 | -7.54 | 2.39
5 | c1ccc(Oc2ccc(Nc3ncc(-c4ccccc4)o3)cc2)cc1 | 1.64 | 0.55 | 0.4 | -1.76 | 2.11 | 1.12 | 3.49 | 4.41 | 4.9 | 2.77 | 3.31 | 1.2 | 4.81 | 1.53 | 4.46 | 2.44 | 13.3 | 0.51 | -0.96 | 2.18
6 | C[C@@H](Oc1cc(-n2cnc3ccc(OCC4CCN(C)CC4)cc32)sc1C(N)=O)c1ccccc1Cl | 7.17 | 4.96 | 7.97 | 5.32 | 14 | 9.46 | 12.5 | 11.2 | 8.71 | 3.93 | 4.52 | 2.78 | 13.7 | 1.38 | -0.37 | 6.77 | 16.1 | -8.99 | -4.49 | 2.99
7 | Cc1ccc(C(=O)NC(C)C)cc1-c1ccc(C(=O)NCC2CC2)cc1 | -1.61 | -2.77 | -3 | -5.37 | -2.8 | -4.22 | -3.57 | -4.95 | -3.57 | 1.18 | 0.47 | -1.7 | -1.1 | 0.43 | -1.81 | -4.25 | -1.66 | -1.15 | 2.94 | -2.22
8 | COc1cc2ncn(-c3cc(OCc4ccccc4C(F)(F)F)c(C(C)=O)s3)c2cc1OC | 7.96 | 2.84 | 2.74 | 2.64 | 2.73 | 3.27 | 9.16 | 2.58 | 6.41 | -0.33 | 0.4 | 3.6 | 6.26 | 1.7 | 1.67 | 1.77 | 5.32 | 1.44 | -0.07 | 1.52
9 | Clc1ccc(CNc2nccc(-c3cnn4ncccc34)n2)cc1 | 1.93 | 0.01 | 1.6 | 0.58 | -1.59 | 0.2 | 1.7 | -0.71 | -0.67 | 4.74 | 1.27 | 3.59 | 4 | -1.24 | 6.44 | 1.16 | 1.79 | 2.77 | 1.83 | 1.5
10 | COc1cc(Nc2ncc3c(C)nc(-c4cccc(C(F)(F)F)c4)n3n2)cc(OC)c1OC | 16.6 | 2.74 | 4.66 | 0.79 | 3.96 | 1.87 | 10.6 | 3.25 | 4.79 | 0.66 | 0.75 | 7.22 | 14 | 2.19 | 5.18 | 6.14 | 36.3 | 3.11 | -1.24 | 4.04
11 | C/C(Nc1ccc(S(N)(=O)=O)cc1)=C1/C(=O)Nc2ccccc21 | 10.5 | -2.91 | -3.39 | -4.77 | 6.33 | 0.2 | 21.1 | 0.94 | 21 | 1.73 | 3.59 | 0.92 | 11.4 | 10.8 | 23.6 | 13.9 | 62.9 | 7.17 | 6.88 | 1.52
12 | Fc1ccc(-c2ncn(C3CCNCC3)c2-c2ccnc(Oc3ccc4c(c3)OCO4)n2)cc1 | 10.4 | 4.19 | 3.36 | 3.51 | 11.8 | 6.16 | 12 | 6.95 | 9.41 |  | 0.91 | 3.23 | 7.38 | 0.92 | 2.35 | 4.05 | 7.47 | -0.87 | -3.97 | 1.93
13 | Fc1ccc(-c2ncn(CCCN3CCOCC3)c2-c2ccncc2)cc1 | -1.08 | -0.1 | -0.6 | 0.01 | -2.73 | -1.34 | 2.45 | 0.86 | 2.18 | -3 | 0.42 | -2.23 | 3.21 | -2.17 | 0.42 | 0.43 | 1.49 | -3.55 | -0.81 | -0.71
